# Assay results as given in PubChem BioAssay (NCI).
# Compounds without any hit were thinned out: in the full panel of roughly 83,000, 20% have a hit.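 48-hour exposure, single concentration, 96-well plates; percent growth endpoint where 0 means no net growth. Active: below 10.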 Values without a mark were called inactive. Activity calls are given as the source filed them.
# Test system: HL-60(TB) leukemia
# Test: NCI-60 one-dose screen, 48 h (100 = growth as untreated, 0 = no growth, -100 = all killed)
# Settings: 10 µM unless noted
row,SMILES,growth
1,CN1CCN(CCCOc2cccc3nc(Nc4ccc(F)c(F)c4)ccc23)CC1,38.8%
2,COc1cc(C(C)(C)C)cc(OC)c1C(O)(c1c(OC)cc(C(C)(C)C)cc1OC)c1c(OC)cc(C(C)(C)C)cc1OC,-63.7% (active)
3,O=C(O)C(c1ccccc1)N1C(=O)CSC1=S (centres undefined),129%
4,COC(=O)c1cccc(Br)c1,81.6%
5,COC(=O)c1ccc(NC(N)=NCCC(C)(C)c2ccc(C(F)(F)F)cc2)nc1,-41.4% (active)
6,CCCCCCCCCCCC[n+]1ccccc1 (tested in a mixture with another compound),-77.6% (active)
7,C#CCN1C(=O)/C(=c2\sc3n(c2=O)NC2C(N=3)N(CC)C(=O)N2CC)c2ccccc21 (centres undefined),-34.3% (active)
8,CCOC(=O)NC(C)C,68%
9,CC(C)(C)CC(C)(C)Nc1c(-c2c(O)c3ccccc3oc2=O)nc2c(Cl)cc(C(F)(F)F)cn12,90.9%
10,COc1ccccc1-c1nc2ccc3[nH]ncc3c2c2c1CCCC2,89.6%
11,C/C(=C(/c1ccc(Cl)cc1)c1ccc(OCCN2CCCC2)cc1)c1ccccc1,70.4%
12,COc1ccc(C(=O)c2cc(OC)c(C)c(OC)c2)cc1OC(=O)CCl,-28.5% (active)
13,O=C(NNc1ccc(-c2ccccc2)nn1)c1ccc(F)cc1,96.7%
14,CC(=O)c1c(C)nc(SCC(=O)Nc2ccc(Cl)cc2)n1-c1ccc(Cl)cc1,86.6%
15,NC(=O)c1cccc(-c2ccccc2N2CCCCC2)c1,95.3%
16,CC1CCC(n2cnc3c(Cl)ncnc32)O1 (centres undefined),112%
17,CCCCCCCC/C=C\CCCCCCCCOc1cccc(CC(=O)NCC[N+]2(C)CCCC2)c1,49.3%
18,CC(C)(C)c1cc(C(=O)Nc2ccccc2C(=O)NCCN)cc(C(C)(C)C)c1,-51.8% (active)
19,COc1ccc(S(=O)(=O)n2cc(C3OC(c4cc(OC)c(OC)c(OC)c4)=NN3C(C)=O)c3ccccc32)cc1OC (centres undefined),111%
20,Cc1cnc(Nc2ccc(OCCN3CCCC3)cc2)nc1NCc1ccco1,81.2%
21,COc1cccc(C2C(C#N)=C(N)Oc3cc(OC)ccc32)c1 (centres undefined),-32.2% (active)
22,COc1cc(C2=NN(C(C)=O)C(c3cc(OC)c(OC)c(OC)c3)C2)ccc1O (centres undefined),-37.6% (active)
23,CCn1cc(C2=C(c3cn(C)c4ncccc34)C(=O)NC2=O)c2cccnc21,89.8%
24,CCc1oc2ccccc2c1C(=O)c1cc(I)c(O)c(I)c1,10.1%
